Assay [1] in a line: qHTS for Inhibitors of the Functional Ribonucleoprotein Complex (vRNP) of Lassa (LASV) Arenavirus: LASV Primary Screen - GLuc reporter signal (AID 1347082; calls by dose curve; tested in HEK293 reporter line; also: series mostly up to about 57 µM; nearly all actives have a fitted effect of over 60% in size). (In general: qHTS replaces the single test concentration by a dilution series.)
A short description of assay [2]: qHTS for Inhibitors of the Functional Ribonucleoprotein Complex (vRNP) of Lassa (LASV) Arenavirus: Viability assay - alamar blue signal for LASV Primary Screen (AID 1347083; calls by dose curve; tested in HEK293 reporter line; also: series mostly up to about 57 µM; nearly all actives have a fitted effect of over 80% in size).
A short description of assay [3]: qHTS for Inhibitors of the Functional Ribonucleoprotein Complex (vRNP) of Lymphocytic Choriomeningitis Arenaviruses (LCMV): Viability assay - alamar blue signal for LCMV Primary Screen (AID 1347085; calls by dose curve; tested in HEK293 reporter line; also: series mostly up to about 57 µM; nearly all actives have a fitted effect of over 80% in size).
For assay [4], the target named is Nucleoprotein (Lymphocytic choriomeningitis virus (strain Armstrong)) (UniProt P09992). Nature of the assay: qHTS for Inhibitors of the Functional Ribonucleoprotein Complex (vRNP) of Lymphocytic Choriomeningitis Arenaviruses (LCMV): LCMV Primary Screen - GLuc reporter signal (AID 1347086; calls by dose curve; also: series mostly up to about 57 µM; nearly all actives have a fitted effect of over 70% in size).
Nucleoprotein (Lymphocytic choriomeningitis virus (strain Armstrong)), sequence (P09992 whole entry, looked up): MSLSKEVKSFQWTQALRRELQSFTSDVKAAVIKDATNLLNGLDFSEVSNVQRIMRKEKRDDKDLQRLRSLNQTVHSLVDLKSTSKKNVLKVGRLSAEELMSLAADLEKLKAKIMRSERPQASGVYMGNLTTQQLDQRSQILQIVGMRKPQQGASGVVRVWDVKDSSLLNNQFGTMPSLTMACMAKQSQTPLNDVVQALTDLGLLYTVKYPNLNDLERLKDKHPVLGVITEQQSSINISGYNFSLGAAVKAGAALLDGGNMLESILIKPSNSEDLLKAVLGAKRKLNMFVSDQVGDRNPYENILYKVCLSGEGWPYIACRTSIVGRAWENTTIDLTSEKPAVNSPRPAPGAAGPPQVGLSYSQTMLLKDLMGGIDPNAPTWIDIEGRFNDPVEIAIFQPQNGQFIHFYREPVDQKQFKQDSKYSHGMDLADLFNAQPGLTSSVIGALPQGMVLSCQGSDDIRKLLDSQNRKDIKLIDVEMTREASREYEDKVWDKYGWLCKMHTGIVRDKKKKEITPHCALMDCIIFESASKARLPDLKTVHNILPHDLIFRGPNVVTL
The nature of assay [5]: qHTS of pediatric cancer cell lines to identify multiple opportunities for drug repurposing: Primary screen for TC32 cells (AID 1347089). Also: nearly all actives have a fitted effect of over 60% in size. In short, it runs like this: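 Luminescent ATP read-out (CellTiter-Glo) of metabolically active TC32 cells after 48 h exposure. Concentration-response curves came from 11-point (MIPE, 0.78 nM–46 µM) or 8-point (NPC, 0.59 nM–46 µM) primary titrations; follow-up used 11 points.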

Assay [6] can be described thus: qHTS of pediatric cancer cell lines to identify multiple opportunities for drug repurposing: Primary screen for DAOY cells (AID 1347090). Also: nearly all actives have a fitted effect of over 55% in size. Also: potency is read from the fitted curve at half-maximal effect. A digest of the protocol: (§1)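 Eight- or eleven-point concentration series, 48 h treatment at 37 degrees C in growth media; readout CellTiter-Glo luminescence. Potency and efficacy were taken from the concentration-response curves.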

A short description of assay [7]: qHTS of pediatric cancer cell lines to identify multiple opportunities for drug repurposing: Primary screen for SJ-GBM2 cells (AID 1347091). A digest of the protocol: as §1
A short description of assay [8]: qHTS of pediatric cancer cell lines to identify multiple opportunities for drug repurposing: Primary screen for A673 cells (AID 1347092). Also: nearly all actives have a fitted effect of over 45% in size. Also: potency is read from the fitted curve at half-maximal effect. A digest of the protocol: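 Cell viability of A673 measured by CellTiter-Glo ATP luminescence after 48 hours compound exposure. Dilution series spanned 0.78 nM to 46 µM (MIPE, 11-point) or 0.59 nM to 46 µM (NPC, 8-point); bortezomib 2.3 uM positive control.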

Structures are written as SMILES. Inconclusive results are not listed. Activity calls are given as the source filed them. Unless noted, calls follow the shape of the dose curve; as a rule, active = well fitted curve in the direction sought with a large enough effect; inconclusive = small, poorly fitted or top-dose-only effect, or another doubt; inactive = no such curve, though single readings can be large; an effect the other way counts as inactive or inconclusive.

On to `CC(C)(C(=O)c1cccnc1)c1cccnc1`, for which the Potency entry in assay [1], in assay [2], in assay [3] and in assay [4] was “inactive” throughout.

For the compound `CN(C)CCOC(=O)C(c1ccccc1)C1(O)CCCC1` (stereo not drawn), the Potency result in assay [1], in assay [2], in assay [3] and in assay [4] was “inactive” each time.

As for `COc1cc(CC(C)N)cc(OC)c1OC` (stereo not drawn), the Potency result in assay [1], in assay [2], in assay [3], in assay [4], in assay [5] and in assay [6] was “inactive” throughout. Further, the Potency result in assay [7] and in assay [8] was “inactive” throughout.

For the compound `O=C(Nc1ccc(Br)cc1)c1cc(Br)cc(Br)c1O`, the Potency result in assay [1], in assay [2], in assay [3], in assay [4] and in assay [5] was “inactive” each time. For the same compound, the Potency in assay [6] is 21.1 µM (active).

Regarding `NNc1ccccc1`, the Potency entry in assay [1], in assay [2], in assay [3], in assay [4], in assay [5] and in assay [6] was “inactive” throughout. Besides, the Potency result in assay [7] and in assay [8] was “inactive” throughout.

As for `NCCNCCNCCN`, the Potency entry in assay [1], in assay [2], in assay [3] and in assay [4] was “inactive” each time.

With `CC(Cc1ccccc1)NCCn1cnc2c1c(=O)n(C)c(=O)n2C` (stereo not drawn), the Potency entry in assay [1], in assay [2], in assay [3], in assay [4], in assay [5] and in assay [6] was “inactive” each time. For the same compound, the Potency result in assay [7] and in assay [8] was “inactive” throughout.

As for `COc1ccc(CCN(C)CCCN2CCc3cc(OC)c(OC)cc3CC2=O)cc1OC`, the Potency entry in assay [1], in assay [2], in assay [3] and in assay [4] was “inactive” throughout.

For the compound `C=CCC1(C(C)CC)C(=O)NC(=O)NC1=O` (stereo not drawn), the Potency result in assay [1], in assay [2], in assay [3], in assay [4], in assay [5] and in assay [6] was “inactive” each time. Moreover, the Potency result in assay [7] and in assay [8] was “inactive” each time.

For `CNCC(=O)c1ccc(O)c(O)c1`, the Potency result in assay [1], in assay [2], in assay [3], in assay [4], in assay [5] and in assay [6] was “inactive” in each case. For the same compound, the Potency entry in assay [7] and in assay [8] was “inactive” in each case.

On to `NC(=O)c1cc[n+](CC2=C(C(=O)[O-])N3C(=O)[C@@H](NC(=O)Cc4cccs4)[C@H]3SC2)cc1`, for which the Potency entry in assay [1], in assay [2], in assay [3] and in assay [4] was “inactive” in each case.

In the case of `CCC(C)(C)c1ccc(O)cc1`, the Potency result in assay [1], in assay [2], in assay [3], in assay [4], in assay [5] and in assay [6] was “inactive” in each case. For the same compound, the Potency entry in assay [7] and in assay [8] was “inactive” throughout.

For `CC(=O)CC(c1ccc([N+](=O)[O-])cc1)c1c(O)c2ccccc2oc1=O` (stereo not drawn), the Potency result in assay [1], in assay [2], in assay [3] and in assay [4] was “inactive” throughout.

For the compound `CCCN(CCC)C(=O)Cc1c(-c2ccc(Cl)cc2)nc2ccc(Cl)cn12`, the Potency entry in assay [1], in assay [2], in assay [3], in assay [4], in assay [5] and in assay [6] was “inactive” throughout.

Regarding `COc1cc(OC)c(OC)cc1C=O`, the Potency entry in assay [1], in assay [2], in assay [3], in assay [4], in assay [5] and in assay [6] was “inactive” throughout. The Potency entry in assay [7] and in assay [8] was “inactive” in each case.

Regarding `CCOP(=S)(OCC)Oc1ccc2c(C)c(Cl)c(=O)oc2c1`, the Potency result in assay [1], in assay [2], in assay [3], in assay [4], in assay [5] and in assay [6] was “inactive” throughout. Moreover, in assay [7], the Potency result was “inactive”. Moreover, the Potency in assay [8] is 1 nM (active).

`CCN1CCC[C@H]1CNC(=O)c1c(O)c(Cl)cc(Cl)c1OC`: the Potency result in assay [1], in assay [2], in assay [3] and in assay [4] was “inactive” each time.

In the case of `CN1CC[C@]23c4c5ccc(O)c4O[C@H]2[C@@H](O)C=C[C@H]3[C@H]1C5`, the Potency result in assay [1], in assay [2], in assay [3], in assay [4], in assay [5] and in assay [6] was “inactive” in each case. In addition, the Potency entry in assay [7] is “inactive”.

In the case of `CCOc1cc(CC(=O)N[C@@H](CC(C)C)c2ccccc2N2CCCCC2)ccc1C(=O)O`, the Potency entry in assay [1], in assay [2], in assay [3] and in assay [4] was “inactive” in each case.

Take `COP(=S)(OC)Oc1cc(Cl)c(Cl)cc1Cl`: the Potency entry in assay [1], in assay [2], in assay [3], in assay [4], in assay [5] and in assay [6] was “inactive” each time. Also, the Potency result in assay [7] and in assay [8] was “inactive” throughout.

Turning to `CNC(C)(C)Cc1ccccc1`, the Potency result in assay [1], in assay [2], in assay [3], in assay [4], in assay [5] and in assay [6] was “inactive” in each case. The Potency result in assay [7] and in assay [8] was “inactive” in each case.

With `C[C@@H](N)[C@@H](O)c1ccccc1`, the Potency result in assay [1], in assay [2], in assay [3], in assay [4], in assay [5] and in assay [6] was “inactive” each time. For the same compound, the Potency result in assay [7] and in assay [8] was “inactive” in each case.

On to `c1ccc2c(c1)sc1ccccc12`, for which the Potency entry in assay [1], in assay [2], in assay [3], in assay [4], in assay [5] and in assay [6] was “inactive” in each case. The Potency result in assay [7] and in assay [8] was “inactive” in each case.

Consider `O=C1c2ccccc2C(=O)c2ccccc21`, for which the Potency result in assay [1], in assay [2], in assay [3], in assay [4], in assay [5] and in assay [6] was “inactive” in each case. Moreover, the Potency result in assay [7] and in assay [8] was “inactive” in each case.

For the compound `CC(=O)C1CCOC1=O` (stereo not drawn), the Potency result in assay [1], in assay [2], in assay [3], in assay [4], in assay [5] and in assay [6] was “inactive” in each case. The Potency result in assay [8] is “inactive”.

`NC1=NC(=O)C(c2ccccc2)O1` (stereo not drawn): the Potency result in assay [1], in assay [2], in assay [3], in assay [4], in assay [5] and in assay [6] was “inactive” in each case. The Potency entry in assay [7] and in assay [8] was “inactive” each time.

As for `[N-]=[N+]=CC(=O)OC[C@H](N)C(=O)O`, the Potency result in assay [1], in assay [2], in assay [3], in assay [4], in assay [5] and in assay [6] was “inactive” throughout. The Potency result in assay [7] and in assay [8] was “inactive” throughout.

With `CCN[C@@H](C)Cc1ccccc1`, the Potency result in assay [1], in assay [2], in assay [3], in assay [4], in assay [5] and in assay [6] was “inactive” throughout. Moreover, the Potency entry in assay [8] is “inactive”.

Take `CN1CC[C@]23c4c5ccc(O)c4O[C@H]2[C@@H](O)CC[C@H]3[C@H]1C5`: the Potency entry in assay [1], in assay [2], in assay [3], in assay [4], in assay [5] and in assay [6] was “inactive” each time. Also, the Potency entry in assay [7] and in assay [8] was “inactive” each time.

The values are drawn from PubChem BioAssay (NCATS).
